The results in this text go back to PubChem BioAssay.

“And” between values parts separate entries of the source, which are not always exact repeats. Identical values can stand only once. For part of these data: Results with a measured potency or affinity are listed apart. The source made the active and inactive calls. Unless noted, no stated cut-off is given here; in the data, active means inhibition above about 80%; inactive means the rest.

A short description of assay [1]: viability rescue of complex I mutant cybrids, primary screen, cell-based, galactose medium, ATP luminescence (AID 1645843;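 active means z-score of at least 1.8 in each of two replicates, scored against plate mean and spread of sample wells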;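 further: positive z means more ATP and so rescue of galactose-driven cybrid death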). The note with it: complex I mutant cybrid cells, 72 h, stronger effect = higher value.
Assay [2] in a line: polyglutamine-triggered caspase-3 activation inhibitors, cell-based (AID 1583). The note with it: polyglutamine-induced caspase-3 activation, cell assay; stronger effect = higher value;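 tested at 10 µM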.
A short description of assay [3]: suppressors of polyQ aggregation in yeast, 75Q-TubU reporter (AID 1593). The note with it: Yeast 75Q polyglutamine aggregation reporter.
The nature of assay [4]: rescue of polyQ-huntingtin neuronal dysfunction in worms, whole organism, C. elegans mechanosensory neurons, N-terminal huntingtin (AID 1599). Conditions: touch response, stronger effect = higher value.
Assay [5] in a line: inhibitors of mitochondrial cytochrome c release, biochemical, purified mitochondria (AID 1603).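 Further: mouse liver mitochondria challenged with calcium chloride; signal normalized to the plate average as 100%.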 Conditions: stronger effect = lower value.
Assay [6] in a line: LFS_MB_P medulloblastoma growth inhibition, cell-based, chromothripsis tumors, cisplatin or BGB combos (AID 1671449).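 Further: cells exposed for 96 hours; 0% = vehicle DMSO and 100% = killing by high DMSO.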 Conditions: LFS_MB_P medulloblastoma cells.
Assay [7] can be described thus: HDN33 neuroblastoma growth inhibition, cell-based, chromothripsis tumors, cisplatin or BGB combos (AID 1671450).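 Further: cells exposed to compound for four days; 0% = vehicle DMSO and 100% = cell killing by high DMSO.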 Conditions: HDN33 neuroblastoma cells, stronger effect = higher value.
Assay [8] in a line: ICB984 medulloblastoma cell growth inhibition, synergistic combos for chromothripsis tumors, cisplatin or BGB combos (AID 1671451; call rule not given here;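 further: cells exposed for 96 hours before readout; 0% = vehicle DMSO and 100% = killing by high DMSO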). The note with it: ICB984 medulloblastoma cells, drug combinations, stronger effect = higher value.
Assay [9] in a line: LFS_MB_1R medulloblastoma cell growth inhibition, synergistic combos for chromothripsis tumors, cisplatin or BGB combos (AID 1671452).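 Further: cells exposed for 96 hours before readout.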 The note with it: LFS_MB_1R medulloblastoma cells, stronger effect = higher value.
A short description of assay [10]: HTB85 osteosarcoma cell growth inhibition, synergistic combos for chromothripsis tumors, BGB or cisplatin IC20 combos (AID 1671453).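 Further: cells exposed for 96 hours before readout; 0% = vehicle DMSO and 100% = high DMSO killing control.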 The note with it: HTB85 osteosarcoma cells, drug combinations, stronger effect = higher value.
Assay [11] can be described thus: CRL2098 osteosarcoma cell growth inhibition, synergistic combos for chromothripsis tumors, BGB or cisplatin IC20 combos (AID 1671454).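 Further: cells exposed for 96 h before readout; 0% = vehicle DMSO and 100% = killing by high DMSO.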 Conditions: CRL2098 osteosarcoma cells, drug combinations, stronger effect = higher value.
The nature of assay [12]: HD-MB03 medulloblastoma cell growth inhibition, synergistic combos for chromothripsis tumors, BGB or cisplatin IC20 combos (AID 1671455; in the data active means inhibition above about 83%;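 further: 0% = vehicle DMSO and 100% = high DMSO as cytotoxic control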). Conditions: HD-MB03 medulloblastoma cells, stronger effect = higher value.
Assay [13] is described as follows: UWB1.289 ovarian carcinoma cell growth inhibition, synergistic combos for chromothripsis tumors, BGB or cisplatin combos (AID 1671456).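 Further: cells exposed to compound for four days; 0% = vehicle DMSO and 100% = killing by high DMSO.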 Conditions: UWB1.289 ovarian carcinoma cells, stronger effect = higher value.
A short description of assay [14]: LFS_MB_2R medulloblastoma cell growth inhibition, synergistic combos for chromothripsis tumors, cisplatin combos (AID 1671457).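 Further: cells exposed to compound for four days before readout.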 The note with it: LFS_MB_2R medulloblastoma cells, stronger effect = higher value.
Assay [15] can be described thus: MDA-MB-436 breast carcinoma cell growth inhibition, synergistic combos for chromothripsis tumors, BGB or cisplatin combos (AID 1671458; call rule not given here;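 further: cells exposed for 96 hours; 0% = vehicle DMSO and 100% = killing by high DMSO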). The note with it: MDA-MB-436 breast carcinoma growth inhibition, drug combinations, stronger effect = higher value.
A short description of assay [16]: UWB1.289_BRCA1 ovarian cancer growth, cell-based, BGB or cisplatin combinations (AID 1671459). The note with it: UWB1.289 BRCA1 ovarian carcinoma, drug combinations, stronger effect = higher value.
The nature of assay [17]: human astrocyte viability loss, single and combined drugs, cytotoxicity control for chromothriptic childhood tumor combination screen, cell-based, BGB or cisplatin IC20 combos (AID 1671460).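 Further: cells exposed to compounds for 96 hours before viability readout; 0% = vehicle and 100% = killing control.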 Conditions: Human astrocytes, drug combinations, stronger effect = higher value.
The nature of assay [18]: growth inhibition of BT084 medulloblastoma cells, cell-based, ICGC_MB145, cisplatin and BGB IC40 combos (AID 1671461).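 Further: cells exposed to drugs for 96 hours; 0% = vehicle DMSO and 100% = high DMSO full killing control.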 Conditions: drug combinations, stronger effect = higher value.
Assay [19] can be described thus: growth inhibition of RCMB18 medulloblastoma cells, cell-based, cisplatin and BGB IC40 combos (AID 1671462).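 Further: cells exposed to compound for four days.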 Conditions: stronger effect = higher value.
Assay [20] can be described thus: growth inhibition of CRL1545 osteosarcoma cells, cell-based, cisplatin and BGB IC20 combos (AID 1671464).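 Further: cells exposed to compound for 96 hours before readout; 0% = vehicle DMSO and 100% = high DMSO killing control.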 Conditions: stronger effect = higher value.
[21] abbreviates: measured here: combination with BGB IC40, at 0.05 µM.
Where [22] appears, read: measured here: with BGB IC20 combination, at 0.5 µM.
The mark [23] stands for this setting: measured here: with cisplatin IC20 combination, at 0.5 µM.
The mark [24] stands for this setting: measured here: combination with cisplatin, at 0.5 µM.
[25] abbreviates: measured here: combination with cisplatin, at 5 µM.

As to `OCC1CCCN(C2CCN(c3ncnc4sccc34)CC2)C1` (stereo unspecified), in [1], the z-score was 1 (inactive).

On to `Cc1nc(C(=O)N2CCCC(Cn3cc(-c4ccsc4)nn3)C2)cs1` (stereo unspecified), for which, in assay [1], the z-score was -0.08 (inactive).

`CCc1nc(C)ccc1OCC(=O)N1CCc2[nH]nc(C3CC3)c2C1`: the z-score in assay [1] is -0.685 (inactive).

One may read the inhibition as the drop in the measured response relative to a control, in per cent. As to `CC(=O)CCC1C2=NC(=C\C3=NC(=C(/C)C4=NC(C)(C5[N-]/C(=C\2C)C(C)(CCC(=O)NCC(C)OP(=O)(O)O[C@@H]2[C@@H](CO)OC(n6cnc7cc(C)c(C)cc76)[C@@H]2O)C5CC(N)=O)C(C)(CC(N)=O)C4CCC(N)=O)/C(C)(CC(N)=O)C3CCC(N)=O)/C1(C)C.[CH2-][C@H]1OC(n2cnc3c(N)ncnc32)[C@H](O)[C@@H]1O.[Co+2]` (stereo partly specified), the inhibition in assay [2] is 55.6%. The same compound came in with a score in [3] of 1.56. Also, in assay [4], the rescue above control is 0.82. In addition, in [5], the cytochrome c release ratio worked out at 0.56.

For the compound `C=C1C2(C(=O)N3CCC(CCN4CCCC4=O)CC3)CCC(C2)C1(C)C` (stereo unspecified), in assay [1], the z-score was -0.41 (inactive).

For `O=C(Nc1ccc2nccnc2c1)c1csc(Cc2ccccc2)n1`, in [1], the z-score is -1.07 (inactive).

Take `Fc1ccc(C(c2ccccc2)(c2ccccc2F)n2ccnc2)cc1` (stereo unspecified): the inhibition in [2] was -9.56% and 14%. For the same compound, in assay [3], the score is 1.45 and 0.36. For the same compound, the rescue above control in assay [4] was 12 and 6.65. For the same compound, in assay [5], the cytochrome c release ratio was 3.37 and 1.21.

With `COc1cccc2ccc(-c3ccc(C(=O)N(C)C)cc3)nc12`, the z-score in [1] was 1.37 (inactive).

As to `CCc1cc(-c2cccc(C)c2C)nc(N(C)C)n1`, the z-score in assay [1] was 1.21 (inactive).

On to `CC(C)[C@@H](C)/C=C/[C@@H](C)C1CC[C@H]2/C(=C/C=C3\C[C@@H](O)CC[C@@H]3C)CCC[C@]12C` (stereo partly specified), for which the inhibition in [2] stood at 63.6%. Further, the score in assay [3] is 0.42. In assay [4], this compound gave a rescue above control of 5.3. For the same compound, the cytochrome c release ratio in assay [5] was 0.91.

For the compound `CNCc1cn(C2CCN(CCC(C)CCCC(C)(C)O)CC2)nn1` (stereo unspecified), in [1], the z-score is -0.56 (inactive).

As to `Cc1cc(Cl)cc2c(=O)n(C(C)Cn3cccn3)cnc12` (stereo unspecified), the z-score in assay [1] is -0.45 (inactive).

Consider `COc1cccc(C(=O)c2ccccc2O)c1O`, for which, in assay [2], the inhibition is -4.26%. In addition, the score in assay [3] is 0.2. This compound also gave a rescue above control in assay [4] of 0. Moreover, the cytochrome c release ratio in assay [5] came to 1.59.

As for `CC(CC12CC3CC(CC(C3)C1)C2)n1cnc2nccnc2c1=O` (stereo unspecified), the z-score in assay [1] is 1.54 (inactive).

Take `Cc1ccc(C(=O)N2CCNC(=O)C2Cc2ccccc2)c(F)c1` (stereo unspecified): the z-score in assay [1] was -0.535 (inactive).

In the case of `CC(Oc1ccc2c(c1)OCO2)C(=O)N1CCCCC1CCN1CCCC1=O` (stereo unspecified), the z-score in assay [1] is 1.73 (inactive).

Consider `Cc1cc(C)cc(C(=O)NOCCCCCC(=O)NO)c1`, for which the inhibition in assay [6] (at 0.5 µM, stronger effect = higher value) is -18.6% (inactive); in assay [6] (measured here: combination with BGB IC20, at 0.005 µM), -25.1%; in assay [6] (measured here: combination with BGB IC40, at 0.005 µM) it was -71.8%; in [6] (setting [21]) it was -38.3%; in [6] (measured here: combination with cisplatin, at 0.5 µM, stronger effect = higher value), 23.3%; in assay [6] (measured here: combination with cisplatin, at 5 µM, stronger effect = higher value) it was 101%. Further, the inhibition is 98% in assay [7] (BGB combo, at 5 µM); 16.4% (inactive) in [7] (at 0.5 µM); 99.6% in [7] (cisplatin combo, at 5 µM); 11.9% in assay [7] (setting [22]); 14.2% in [7] (setting [23]); 99.6% in assay [7] (single agent, at 5 µM). The inhibition in assay [8] (BGB IC20 combo, at 0.005 µM) is 3.29%; in [8] (BGB IC40 combo, at 0.005 µM), -11.3%; in assay [8] (BGB IC40 combo, at 0.05 µM) it was 93.2%; in assay [8] (at 0.5 µM), -24.3% (inactive); in assay [8] (cisplatin combo, at 0.05 µM), 93.4%; in assay [8] (cisplatin combo, at 0.5 µM), -27.8%. The inhibition in assay [8] (cisplatin combo, at 5 µM) was -32.7%; in assay [8] (measured here: 5 uM single agent, at 5 µM), -20.9%; in assay [9] (at 0.5 µM) it was 21.5% (inactive); in [9] (setting [21]), -19%; in assay [9] (setting [24]), 16.6%; in assay [9] (setting [25]), 97%. In addition, the inhibition is 15.3% (inactive) in assay [10] (at 0.5 µM); 4.55% in assay [10] (measured here: with BGB IC20, at 0.5 µM); 96.8% in [10] (measured here: with BGB IC20, at 5 µM); 32.1% in assay [10] (measured here: with cisplatin IC20, at 0.5 µM); 99.4% in assay [10] (measured here: with cisplatin IC20, at 5 µM); 98.4% in [10] (single agent, at 5 µM). The inhibition in assay [11] (at 0.5 µM) was -44.3% (inactive); in assay [11] (measured here: combination with BGB at IC20, at 0.5 µM), -68.4%; in [11] (measured here: combination with cisplatin at IC20, at 0.5 µM) it was -43.7%; in assay [12] (at 0.5 µM), 53.4% (inactive); in assay [12] (measured here: combo with BGB at IC20, at 0.5 µM) it was 36.6%; in [12] (measured here: combo with cisplatin at IC20, at 0.5 µM), 95.8%. The inhibition is 35% (inactive) in [13] (at 0.5 µM); -9.28% in [13] (measured here: inhibition with BGB combination, at 0.05 µM); -8.14% in [13] (measured here: inhibition with cisplatin combination, at 0.05 µM); 8.45% (inactive) in assay [14] (at 0.5 µM); 32.9% in assay [14] (setting [24]); 102% in assay [14] (setting [25]). Further, the inhibition is 7.8% (inactive) in assay [15] (at 0.5 µM); -12.2% in assay [15] (measured here: BGB combination, at 0.5 µM); 42.5% in [15] (measured here: BGB combination, at 5 µM); -3.09% in assay [15] (measured here: cisplatin combination, at 0.5 µM); 53.9% in assay [15] (measured here: cisplatin combination, at 5 µM); 92.6% in [16] (BGB combination, concentration series, at 5 µM). Moreover, the inhibition in [16] (at 0.5 µM) is 33.7% (inactive); in assay [16] (cisplatin combination, concentration series, at 5 µM), 110%; in assay [17] (at 0.5 µM), 38% (inactive); in assay [17] (measured here: combo with BGB IC20, at 0.5 µM), 37.9%; in [17] (measured here: combo with cisplatin IC20, at 0.5 µM), 25.6%; in assay [18] (at 0.5 µM) it was 35.6% (inactive). The inhibition is 32.4% in assay [18] (cisplatin combination, at 0.5 µM); 98.6% in assay [18] (cisplatin combination, at 5 µM); -14.5% in assay [18] (measured here: BGB IC40 combination 0.05 uM, at 0.05 µM); 105% in assay [18] (single agent, at 5 µM); 21.6% (inactive) in assay [19] (at 0.5 µM); 92.9% in [19] (cisplatin combo, at 5 µM). In addition, the inhibition in [19] (measured here: BGB IC40 combination, at 0.05 µM) was -1.76%; in assay [19] (setting [24]), 22.3%; in [19] (single agent, at 5 µM) it was 89.9%; in assay [20] (at 0.5 µM), 75.7% (inactive); in assay [20] (setting [22]), 64.9%; in assay [20] (setting [23]), 80.7%. Besides, the inhibition in [20] (single agent, at 0.05 µM) is 5.92%; in [20] (single agent, at 5 µM), 72.3%.
